The record followed here is PubChem BioAssay AID652067 (The Scripps Research Institute Molecular Screening Center, 2013).

The campaign covered roughly 370,000 compounds. About 5,400 (1.5%) were called active. Shown is part of a subset that was picked to be rich in actives. Unmarked numbers belong to inactive results.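 Rule for the calls: active = activation above the mean of all tested compounds plus 3 SD (cut at about 5.5% in these data); inactive = the rest.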

For this experiment, the system named is DAF-12 nuclear receptor (Haemonchus contortus). As to the kind of experiment: hcDAF-12 driven luciferase reporter activation – cell-based, luminescence, HEK293, lit1-tk-luc reporter, primary screen (AID 652067).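 Note: 100% = response to 3 µM Δ7-dafachronic acid high control.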 Particulars: HEK293 hcDAF-12 lit1-tk-luc reporter, at 6.8 µM, stronger effect = higher value, 0% DMSO, 100% Δ7-dafachronic acid. In general terms: Reporter assays use an easily measured gene product as a stand-in for the process of interest.
`O=C(O)CSc1nccc2ccccc12`: the activation was 0.9%.

For the compound `CC(C)n1c(NCc2c[nH]c3ccccc23)nc2ccccc21`, the activation was 1.49%. Regarding `O=C(NCCc1csc(-c2ccccc2)n1)c1ccccc1F`, the activation is -1.62%. For `CC(C)c1ccc(C(=O)NCCCc2ccccc2)cc1` the value was 2.26%; for `COc1ccc(NC(=O)N(C)C[C@@H]2OCCCC[C@@H](C)Oc3ccc(NC(=O)NC4CCCCC4)cc3C(=O)N([C@H](C)CO)C[C@@H]2C)cc1`, -0.68%; for `Cc1cc(C)c(/C=C2\C(=O)Nc3ccccc32)[nH]1`, 6.61% (active). The figure for `C=C(C)C1CC23C(=O)C4(C(=O)c5ccccc5)C[C@@]5(C)CCC(CC2C1(C)C)(C4=O)C35OC` (stereo partly specified) is -1.07%.

In the case of `COc1ccc2oc(N)c(C=O)c(=O)c2c1`, the activation was -0.56%. The figure for `Cc1ccc(C2Nc3cccc4cccc(c34)N2)cc1` is 6.38% (active); for `COc1ccccc1NC(=O)c1ccc(C)s1` it is 9.1% (active). For the compound `Cc1cc(NCCc2c[nH]c3ccccc23)ccc1Oc1cccnc1`, the activation is -1.55%. Consider `Nc1ncnc2c1ncn2[C@@H]1O[C@H](C(=O)N[C@@H](CCc2ccccc2)C(=O)NCC(=O)N2CCOCC2)[C@@H](O)[C@H]1O`, for which the activation was -0.25%. In the case of `C=CCN1[C@@H](Cc2ccccc2)COc2cccc(N3CCSCC3)c2S1(=O)=O`, the activation is -1.72%. For `O=C(c1c(Cl)cccc1Cl)N1CCN(c2cccc3[nH]ccc23)CC1` the value was -0.37%; for `Cc1cc(C)c2nc(NC(=O)C3CCCO3)sc2c1` (stereo unspecified), 8.44% (active). With `Cc1nc2cc(NC(=O)Nc3cccc(F)c3)ccc2n1C`, the activation is 11.1% (active). For `CC(=O)C1(C(=O)Nc2nccs2)CC(c2ccccc2C(F)(F)F)=NO1` (stereo unspecified) the value was -0.69%. On to `Cc1ccc(SCCC(=O)NCc2ccccn2)cc1`, for which the activation was 0.97%. Consider `O=C(Nc1ccc(Br)cc1)OCCN1C(=O)CCC12CCC(c1ccccc1)CC2` (stereo unspecified), for which the activation is -1.25%. The figure for `O=C(CSc1nc2ccccc2s1)NN=Cc1ccc(O)cc1O` is -0.04%; for `CCOC(=O)[C@]12CCCCC/C=C\1N(Cc1ccc(OC)cc1)C(=O)[C@H]2CC(=O)N1CCOCC1` it is 4.16%.

Turning to `O=C1CC(c2ccc3c(c2)OCO3)N=C2N(CC3CC3)C/C(=C/c3ccccc3)N12` (stereo unspecified), the activation was -3.84%. For `COc1ccc(-c2cn3ccc(C)cc3n2)cc1`, the activation is 7.15% (active).

For the compound `Cc1ccccc1NC(=O)Cn1nnc(-c2ccccc2F)n1`, the activation is 1.07%. The figure for `Cn1c(=NC(=O)c2cnccn2)sc2ccccc21` is 3.28%; for `COc1cccc2sc(Nc3nc(C)c(C(C)=O)s3)nc12` it is 6.52% (active); for `CCOC(=O)N1CCN(C(=O)C[C@H]2C[C@@]3(C(=O)OC)C(=C[C@H](C(C)(C)C)O[C@@H]3C)N(Cc3ccc(Cl)cc3Cl)C2=O)CC1` it is -1.96%. The figure for `O=C(Nc1cccc(F)c1)c1coc(=O)c(Br)c1` is 0.1%; for `CC1=NCCN1S(=O)(=O)c1ccc(Br)c(C)c1` it is -1.01%. Turning to `Fc1ccc(CNc2nc3ccccc3n3nnnc23)cc1`, the activation is 5.66% (active). For `C=CC[C@]12C[C@@]3(O[C@H](c4ccc(C(F)(F)F)cc4)N=C3C[C@H](c3ccc(OC)cc3)[C@H]1C)N(C1CCN(Cc3ccccc3)CC1)C2=O` the value was 1.02%. As for `Cc1ccc(-c2c3c(=O)n(C)c(=O)n(C)c3cn2-n2cnnc2)cc1`, the activation was 2.64%. In the case of `CCOC(=O)[C@]12CCCC=C1N(CCCOC)C(=O)[C@@H]2CC(=O)N1CCOCC1`, the activation was -0.67%. For the compound `C[C@@H]1ON(C)[C@H]2C[C@H]3c4cc(N5CCOCC5)ccc4CCN3C[C@@H]12`, the activation is -1.8%. Take `Nc1nc2cc(Cl)ccc2n1N`: the activation was -0.75%.

In the case of `CCS(=O)(=O)N1Cc2ccccc2CC1C(=O)Nc1ccc(OC)cc1OC` (stereo unspecified), the activation was -0.97%. Regarding `COc1ccc(C)cc1NC(=O)C(OC(=O)c1cccc(S(=O)(=O)N(C)c2ccccc2)c1)c1ccccc1` (stereo unspecified), the activation is 0.81%. In the case of `O=C1NC(Nc2nc3ccccc3s2)(C(F)(F)F)C(=O)N1C1CCCCC1` (stereo unspecified), the activation was 2.82%. Take `Cc1ccccc1CN1CCCCC(NC(=O)Nc2ccccc2F)C1=O` (stereo unspecified): the activation was -3.94%. With `O=C1CCC(=O)N(O)CCCCCNC(=O)CCC(=O)N(O)CCCCCNC(=O)CCC(=O)N(O)CCCCCN1`, the activation is 0.23%. Regarding `C=CCN1C(=O)[C@@H](CC(=O)N2CCN(C(=O)OCC)CC2)[C@]2(C(=O)OCC)CCCCC/C=C/12`, the activation is 0.11%. Turning to `O=C(Nc1ccccc1F)c1ccc(S(=O)(=O)N2CCCCCC2)cc1`, the activation is -0.38%.

On to `O=C(NCc1ccco1)/C(=C/c1ccco1)NC(=O)c1ccccc1`, for which the activation is -0.96%.

As for `COC(=O)C1=C(C)N(Cc2ccc(F)cc2)C(=S)NC1c1cccc(Cl)c1` (stereo unspecified), the activation was -0.58%.

Take `CCSc1ccccc1C(=O)NCc1ccc(OC)cc1`: the activation was -0.9%.

Turning to `Cc1ccc(-n2c(SCC(=O)Nc3ccc(S(=O)(=O)Nc4nccs4)cc3)nnc2-c2ccccn2)cc1`, the activation was -0.18%.

As for `O=C(CSc1nnc(Cc2ccccc2)n1-c1ccccc1)N1CCOCC1`, the activation was -0.92%. For `O=C(N[C@H](Cc1ccccc1)C(=O)N1CCCN(Cc2cccs2)CC1)[C@H]1O[C@@H](n2ccc(=O)[nH]c2=O)[C@H](O)[C@@H]1O` the value was -1.83%; for `Cc1ccc(S(=O)(=O)NCCC(=O)Nc2cccc(S(N)(=O)=O)c2)cc1C`, -1.34%. For `Nc1ccc2nn(-c3ccc(Cl)cc3)nc2c1` the value was 12.2% (active). The figure for `COC(=O)C1[C@H]2SC(C)(C)C(C(=O)OC)N2C(=O)N1Cc1nc2ccccc2s1` (stereo partly specified) is 0.45%; for `CC(C)(C)C(=O)Nc1ccc(C(=O)N/N=C/c2ccccc2OC(=O)c2ccc(Cl)cc2Cl)cc1` it is -1.06%; for `COc1ccc(-n2c(SCC(=O)Nc3ccc4c(c3)OCCO4)nnc2-c2ccc(Cl)cc2)cc1` it is -1.21%. Take `CCN(c1ccccc1)S(=O)(=O)c1cc(C(=O)NCc2ccccn2)ccc1C`: the activation is -0.36%. In the case of `N#Cc1ccc(OC[C@@H](O)CN2CCC(C(O)(c3ccccc3)c3ccccc3)CC2)c(F)c1`, the activation is 0.25%. For `Cc1ccc(OCc2nc3ccccc3n2C)cc1` the value was 11.3% (active).
